High-throughput results (PubChem BioAssay)
This is a sample that favours compounds with a hit; in the whole collection about 11% have one here.
IMPase Li cell: cell-permeable IMPase inhibitors with lithium potentiation; CHO-M1 cells, IP1 TR-FRET (IP-One), carbachol + lithium; Potency, µM (top dose mostly 59.4 µM), without a hit: at the top dose activity, negative = IMPase inhibition, usual class: inhibitors; hit rate 0.35% among 210,000; active = well fitted inhibition curve with a large enough effect; inconclusive = small, poorly fitted or top-dose-only effect; inactive = no such curve, though single readings can be large or run the other way;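 note: IP1 builds up when IMPase is blocked and the TR-FRET signal falls; potency is the fitted concentration of half-maximal effect; plate controls were basal vehicle for no effect and high inhibitor control for full effect; nearly all actives have a fitted effect of over 50% in size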
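Lithium-sensitised IP1 accumulation assay; M1-expressing CHO cells treated 30 min at 37C with compound. Competitive antibody detection by time-resolved FRET followed a 10 min room-temperature lysis step.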
IMPase inh: cell-permeable inhibitors of inositol monophosphatase (IMPase) | P97697 | CHO-M1 cells, IP1 accumulation, HTRF TR-FRET ratio | inhibition (IP1 accumulation), % at 46.1 µM | 120,000 tested, under 10 active | AID 901; active = well fitted curve in the direction sought with a large enough effect in the signal ratio, not every such curve was filed as active; inconclusive = small, poorly fitted or top-dose-only effect, or a change in a side signal; inactive = no such curve, though single readings can be large or run the other way; the % refers to the signal ratio;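 note: cells stimulated with carbachol in lithium chloride buffer; plate controls were DMSO basal wells for no effect and reference inhibitor wells for full effect; higher means more IMPase inhibition seen as more IP1 and lower FRET ratio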
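CHO-M1 cells (CHO stably expressing M1 receptor), compound up to 46 uM final, stimulated with carbachol (50 uM as added) in buffer with 50mM LiCl, pH 7.4, 30 min at 37C. Cytosolic IP1 read by TR-FRET; AC50 from Hill fits.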
HPGD block: HPGD (human) dehydrogenase inhibition; purified HPGD, NADH fluorescence kinetic, PGE2 substrate; Potency, µM, without a hit: top-dose activity change, negative = inhibition, actives largely listed as inhibitors; hit rate 4.3% among 150,000; AID 894; note: potency is the fitted concentration of half-maximal effect
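20 nM HPGD preincubated 15 min at room temperature with compound in 50 mM Tris-HCl pH 8, 0.01% Tween 20. Started with 1 mM NAD+ and 30 uM prostaglandin E2; NADH fluorescence (360/450 nm) read 5 times over 30-s intervals, last minus first.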
PNC inhibitor: inhibitors of perinucleolar compartment assembly; PC3M PTB-GFP, PNC prevalence imaging, 16 h; active compounds read low; activity change (PNC), negative = inhibition, % at 10 µM; hit rate 3.1% among 140,000; AID 2417;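 active = readout at or below -70, meaning at least 70% loss of cells showing the perinucleolar compartment, a nuclear body marking cancer cells; inconclusive = readout between -30 and a set limit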;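 note: plate controls were DMSO wells for no effect and camptothecin positive control wells for full effect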
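PC3M cells stably expressing PTB-GFP, 750–1000 cells/well, treated 16 h at 37 °C with compound (23 nl of library stock), in duplicate. After paraformaldehyde fixation and Hoechst stain, imaged at 20x; PNC prevalence scored by image analysis.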
ALDH1A1 inh: ALDH1A1 (human) enzyme inhibition | Purified ALDH1A1, NADH fluorescence, propionaldehyde substrate | Potency, µM (highest dose often 75.3 µM), without a hit: at the top dose activity, negative = inhibition, most hits filed as inhibitors | hit rate 7.3% among 220,000;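 note: potency is the fitted concentration of half-maximal effect; plate controls were no enzyme wells and a reference inhibitor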
Target sequence (P00352 whole entry, looked up): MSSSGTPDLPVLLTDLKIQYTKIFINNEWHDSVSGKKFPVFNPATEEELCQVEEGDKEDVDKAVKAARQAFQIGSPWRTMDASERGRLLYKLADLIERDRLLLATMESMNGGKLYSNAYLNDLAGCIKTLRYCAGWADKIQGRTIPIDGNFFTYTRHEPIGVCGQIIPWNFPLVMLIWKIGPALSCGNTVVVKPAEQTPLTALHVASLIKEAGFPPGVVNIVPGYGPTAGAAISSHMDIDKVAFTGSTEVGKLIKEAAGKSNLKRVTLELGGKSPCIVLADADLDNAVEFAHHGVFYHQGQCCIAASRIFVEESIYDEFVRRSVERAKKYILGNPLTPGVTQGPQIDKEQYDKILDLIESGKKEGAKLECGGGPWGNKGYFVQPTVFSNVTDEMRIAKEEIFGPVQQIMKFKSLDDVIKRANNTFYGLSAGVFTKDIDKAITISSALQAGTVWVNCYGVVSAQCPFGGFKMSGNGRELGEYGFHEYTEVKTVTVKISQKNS
Numbers without * were called inactive; ? = inconclusive; . = not tested or not shown; [ ] = remark or other dose. Unless noted, calls come from the whole dose curve; as a rule, active = well fitted inhibition curve with a large enough effect (not every such curve was filed as active); inconclusive = small, poorly fitted or top-dose-only effect, or another doubt; inactive = no such curve, though single readings can be large or run the other way. Unless noted, % is set by controls: 0 for no effect and ±100 for the full control effect.

SMILES	IMPase Li cell	IMPase inh	HPGD block	PNC inhibitor	ALDH1A1 inh
Cn1ncc(Cl)c1C(=O)Nc1ccncc1	-5%	0[0.0738 µM]	3%	?	-9%
O=C(O)c1ccc2cc(-c3ccc(O)c(C45CC6CC(CC(C6)C4)C5)c3)ccc2c1	3%	.	?	.	?
O=C(/C=C/c1ccc(OC(F)F)cc1)OCC(=O)N1CCN(C(=O)c2ccco2)CC1	8%	.	-6%	13	18µM*
CC(C)[C@@H](CC(=O)N[C@@H]1CCCC[C@H]1C(=O)N[C@H](CC(=O)N[C@@H](CCC(=O)O)CC(=O)O)Cc1c[nH]c2ccccc12)NC(=O)C[C@H](Cc1ccccc1)NC(=O)[C@@H]1CNCC[C@H]1N	21%	.	-9%	.	-6%
COc1cc(-c2noc(CCCC(=O)NCc3ccco3)n2)cc(OC)c1OC	5%	-1	-18%	-100*	-14%
Cc1cc2c3c(c1C)C(=O)C(=O)N3C(C)(C)CC2C (stereo not given)	5%	.	.	.	2%
CC1=CC(c2ccccc2)n2nc(N3C(=O)c4ccccc4C3=O)nc2N1 (stereo not given)	20%[38.3 µM]	-2	-5%	-5	-8%
CCCCS(=O)(=O)N1C2=NC(C(=O)OC)=C(C(=O)OC)[C@@H]3Nc4ccccc4[C@]23C[C@H]1C(=O)OC	1%	.	-8%	.	6%[13.5 µM]
O=c1[nH]c(=O)c2cc([N+](=O)[O-])cc([N+](=O)[O-])c2[nH]1	5%	.	.	.	7%
O=S(=O)(c1ccccc1)N(CC(O)COc1ccccc1)c1ccccc1 (stereo not given)	.	.	.	.	1%
Cc1cccc(S(=O)(=O)N2CCC(CO)(Cc3ccccc3)CC2)c1	7%	.	.	.	20µM*
CN(C)c1ccc(C(=O)OCC(=O)Nc2ccc(N3CCOCC3)cc2)cc1	.	.	.	.	13µM*
CN(C)/C=C/C(=O)c1ccc(Cl)cc1	-3%[38.3 µM]	1	18µM*	-12	-6%
Cc1cccc(NC(=S)NNC(=O)c2cc3c(s2)CCC(C)C3)c1C (stereo not given)	-2%	.	-24%	-8	6.3µM*
C/C(=N\Nc1cc(C)nc(-c2ccccc2)n1)c1cccc([N+](=O)[O-])c1	23%	.	.	.	13µM*
CC1(C)S[C@@H]2[C@H](NC(=O)[C@@H](N)c3ccc(O)cc3)C(=O)N2[C@H]1C(=O)O	3%	-4[20.6 µM]	-15%	.	-12%[20.9 µM]
C=CCc1ccc(O)c(-c2ccc(O)c(CC=C)c2)c1	-1%	.	.	.	7%
Cc1nc(SC2CC(=O)N(c3ccc([N+](=O)[O-])cc3)C2=O)nc2c1CCCC2 (stereo not given)	-3%[38.3 µM]	?	-19%	17	1.8µM*
CO[C@H]1COC(=O)[C@@H](C)COC(=O)[C@H](C)NC(=O)C/C=C\[C@H]1C	.	.	.	.	14%[13.5 µM]
N#C/C(=C\c1ccncc1)c1nc2ccccc2c(=O)[nH]1	4%	.	.	.	7.9µM*
O=C(CCN1CCC(c2ccccc2)C1)c1ccc2c(c1)OCCO2 (stereo not given)	38%[38.3 µM]	11	-14%	?	0.11µM*
CC1(C)CC(=O)C(/C=N/c2ncccc2C(=O)O)=C(O)C1	0%[38.3 µM]	-2	?	3	13µM*
Cc1c(Cl)c([N+](=O)[O-])nn1CCCC(=O)Nc1sc2c(c1C(N)=O)CCC(C)C2 (stereo not given)	16%	-6	5µM*	48	5%
S=C(NCc1ccccn1)Nc1ccc(Cl)c(Cl)c1	-6%[38.3 µM]	-1	16µM*	-28	11µM*
Cc1snc(SCC(=O)c2ccc(F)cc2)c1C#N	5%	.	.	.	?
C=CCn1c(COc2cccc3ccc(C)nc23)nnc1SCC(N)=O	41%[38.3 µM]	-5	?	-3	?
COc1ccc(C(=O)CN2CCN(c3ccc(F)cc3)CC2)cc1OC	4%[38.3 µM]	1	-1%	62	13µM*
COc1cc(CC(=O)OCC(=O)Nc2cccc([N+](=O)[O-])c2)cc(OC)c1OC	0%	13	-6%	?	17%
COc1ccc(N2C(=O)S[C@@H]3CS(=O)(=O)C[C@@H]32)cc1	9%	.	-13%	-113*	13%
COC(=O)c1ccc(N)c(N=CC2=C(O)CC(C)(C)CC2=O)c1	0%	.	-22%	-109*	20µM*
